# Bioassay records deposited in PubChem BioAssay by National Center for Advancing Translational Sciences (NCATS).
# NPC1 promoter act – activators of NPC1 promoter; Huh7 NPC1 promoter luciferase reporter, 24 h; Potency, µM (titrated, usually from 9.22 µM), for inactives: at the highest dose activation, hits mostly activators; 320,000 compounds, 2.4% hits; AID 485313; note: % of control where 0% means no effect; nearly all actives have a fitted effect of over 60% in size
#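 Cells: Huh7 expressing luciferase under the NPC1 promoter, 1500/well. Seeded 2 h, compound added, incubated 24 h at 37 °C. Luciferase reagent, 10 min ambient, then luminescence.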
# ELG1 genotoxic – genotoxicity induction in ELG1-luciferase HEK293T cells. HEK293T ELG1-luciferase reporter, luminescence, 16 h. Potency, µM (top dose mostly 46 µM), for inactives: at the top dose activity change, positive = activation, usual class: activators. AID 504466. 330,000 compounds, 1.3% hits; note: % of control where 0% means no effect; nearly all actives have a fitted effect of over 60% in size
#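 Genotoxic stress is detected as increased luminescence from luciferase-tagged ELG1 in HEK293T cells, measured with ONE-Glo after a 16 hr treatment at 37 °C.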
# SMN2 splice enh – enhancers of SMN2 splice variant expression. 210,000 compounds, 2.8% hits. AID 1458. Potency, µM (highest dose often 46.1 µM), inactives show top-dose activity change, positive = activation, hits mostly activators. HEK293 SMN2-luciferase splicing reporter, luminescence, 30-36 h; note: % of control where 0% means no effect; nearly all actives have a fitted effect of over 55% in size
#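 HEK293 cells carry an SMN2 […]–luciferase reporter in which exon 7 inclusion puts luciferase in frame. Cells were plated 10-12 h before compound addition, then incubated 30-36 h at 37C. ONE-Glo luminescence was read; sodium butyrate at 4.5 mM final served as control.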
# Rab9 prom act – Rab9 promoter activation | Huh7 Rab9 promoter-luciferase reporter, luminescence, 24 h | Potency, µM (series often up to 9.22 µM), inactives show at the highest dose activation, negative = inhibition, usual class: activators | 320,000 compounds, 2.8% hits | AID 485297; note: % of control where 0% means no effect; nearly all actives have a fitted effect of over 60% in size
#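 Cell-based reporter: Huh7 stable for Rab9 promoter-driven luciferase, plated in reduced-serum medium with 10% FBS at 1500 cells/well, compound-treated 24 h at 37 °C, luminescence read after 10 min reagent.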
# FLuc modulator – counter-screen for miR-21 project: firefly luciferase inhibitors or activators; purified FLuc, Km substrates, luminescence inhibition; Potency, µM (highest dose often 57.5 µM), for the others: top-dose activity change, negative = inhibition, hits mostly inhibitors; 360,000 compounds, 6.9% hits; AID 588342;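 note: plate controls were vehicle for no effect and reference inhibitor for full effect; nearly all actives have a fitted effect of over 55% in size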
# Target sequence (P08659 whole entry, looked up): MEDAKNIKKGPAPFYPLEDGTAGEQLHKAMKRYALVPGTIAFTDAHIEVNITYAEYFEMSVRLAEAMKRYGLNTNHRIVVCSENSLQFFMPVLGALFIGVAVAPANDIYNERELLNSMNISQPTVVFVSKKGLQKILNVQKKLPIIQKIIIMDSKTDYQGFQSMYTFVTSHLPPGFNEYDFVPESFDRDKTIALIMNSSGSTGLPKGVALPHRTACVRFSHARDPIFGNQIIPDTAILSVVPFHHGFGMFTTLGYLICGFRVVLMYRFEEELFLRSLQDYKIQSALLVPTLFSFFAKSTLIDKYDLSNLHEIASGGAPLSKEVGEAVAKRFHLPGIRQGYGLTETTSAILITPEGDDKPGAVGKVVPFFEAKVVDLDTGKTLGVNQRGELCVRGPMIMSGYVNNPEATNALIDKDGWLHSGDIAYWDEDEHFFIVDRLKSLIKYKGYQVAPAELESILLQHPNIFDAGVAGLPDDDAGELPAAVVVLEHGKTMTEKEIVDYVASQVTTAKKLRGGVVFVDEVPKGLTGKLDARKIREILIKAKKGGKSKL
#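 Purified P. pyralis luciferase (10nM final) with 10uM D-luciferin and 10uM ATP (Km levels) in 50mM Tris acetate pH 7.5, 10mM Mg acetate, 0.01% Tween-20, 0.05% BSA; qHTS 6-point titration, ~60 µM downward; luminescence read.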
# * marks the source's active call; other numbers are inactive results; ? = inconclusive; nt = not tested or not shown; ! = not active in a repeat; [ ] = another dose, or the depositor's remark. Sampled rows, rich in hits. Any-hit rate of the full collection: about 7.5%. Calls come from the whole dose curve; as a rule, active = well fitted curve in the direction sought with a large enough effect; inconclusive = small, poorly fitted or top-dose-only effect, or another doubt; inactive = no such curve, though single readings can be large; an effect the other way counts as inactive or inconclusive. Potency is the fitted concentration of half-maximal effect.
SMILES,NPC1 promoter act,ELG1 genotoxic,SMN2 splice enh,Rab9 prom act,FLuc modulator
COc1ccc(C)c2sc(=NC(=O)c3ccccc3)n(C)c12,?,6.5µM*,11µM*,2.8µM*,2.1µM*
Cc1nc(N)sc1-c1csc(Nc2cccc(C(=O)O)c2)n1,17%,-7%,nt,15%,7.6µM*
O=C(Nc1cccc(Cl)c1)NC1CC2CCC1C2 (stereo not drawn),26%,10%,nt,16%,24µM*
COc1ccc(-n2nc(C(=O)NCC(=O)N3CCN(c4ccccn4)CC3)c3ccccc3c2=O)cc1,?,2%,?,?,1.2µM*
CCn1c(Cc2ccccc2)nnc1SCC(=O)Nc1nnc(-c2ccccc2)s1,0%,16%,0.11µM*,-3%,?
O=C(O)c1ccc(-c2nc(-c3ccc(Cl)cc3)cs2)cc1,?,19%,4.5µM*,0.32µM*,0.95µM*
CCC(CC)C(=O)Nc1nnc(S(=O)(=O)N2c3ccccc3CC2C)s1 (stereo not drawn),-2%,-5%,nt,0%,17µM*!
Cc1ccccc1CCNC(=O)C1CCN(S(=O)(=O)c2ccc3c(ccn3C)c2)CC1,nt,nt,nt,nt,2%
COc1ccc(CC(=O)NCc2ccco2)cc1OC,8%,0%,28%,-2%,0%
CC(NC(=O)CSc1ncn[nH]1)c1ccc(Cl)cc1Cl (stereo not drawn),-2%,-1%,nt,-3%,3%
CC(C)(C)c1ccc(OC(=O)c2cccnc2)cc1,-6%,2%,12%,-1%,12µM*
Clc1ccccc1-c1csc(Nc2cccnc2)n1,2.8µM*,8%,nt,?,?
CC1(C)Oc2ccc3ccc(=O)oc3c2CC1=O,nt,nt,5%,nt,nt
Cc1ccc(S(=O)(=O)c2cnc(SCC(=O)Nc3ccc4c(c3)OCCO4)[nH]c2=O)cc1C,nt,nt,-3%,nt,11µM*
OCCC1CCCCN1CC(O)COCc1ccc(Cl)cc1 (stereo not drawn),-3%,4%,nt,-1%,-3%
O=C(NC1=NCCS1)c1cccc(N2C(=O)c3ccccc3C2=O)c1,-4%,0%,-12%,0%,-12%
CNc1ncnc2c1ncn2[C@@H]1O[C@H](COP(=O)(O)O)[C@@H](O)[C@H]1O,nt,nt,-2%,nt,nt
O=C(NCCCN1CCOCC1)c1cc(-c2ccc3c(c2)OCO3)nc2ccccc12,0%,-5%,4%,2%,?
CCOc1ccccc1NC(=O)COC(=O)c1nc2nccc(C)n2n1,nt,2%,nt,nt,nt
Cc1ccc(C)c(NC(c2ccccc2)c2nnc(-c3ccccc3F)o2)c1 (stereo not drawn),nt,nt,23%,nt,15µM*
Cc1cc2nc3s/c(=C/c4ccc(-c5ccccc5C(=O)O)o4)c(=O)n3c2cc1C,15%,5%,nt,11%,4.8µM*
CCOC(=O)c1ccc(Nc2c(CC)c(C)nc3ncnn23)cc1,-2%,-4%,-17%,-2%,-8%
O=C(c1ccco1)N1CCN(C(c2ccccn2)c2nnnn2C2CCCC2)CC1 (stereo not drawn),?,?,13µM*,?,15µM*
O=C(NC1CCCC1)c1cc(-c2cccs2)on1,1.6µM*,9.2µM*,?,2µM*,4.8µM*
CC(C)c1ccc(N2C(=O)CSC23C(=O)N(Cc2ccccc2)c2ccccc23)cc1 (stereo not drawn),nt,nt,nt,nt,2%
SMILES,NPC1 promoter act,ELG1 genotoxic,SMN2 splice enh,Rab9 prom act,FLuc modulator
N[C@@H](Cc1cc(I)c(Oc2ccc(O)cc2)c(I)c1)C(=O)O,nt,nt,0%,nt,nt
CCS(=O)(=O)c1ccc(-c2cccc(NC(=O)c3ccco3)c2)nn1,-1%,-3%,nt,2%,-13%
COc1cccc(NC(=O)NC2CCCCCCC2)c1,3.5µM*,?,nt,?,11µM*
CCC(=O)N1c2ccc(S(=O)(=O)CCC(=O)Nc3ccc(Br)c(C)c3)cc2CC1C (stereo not drawn),nt,nt,-17%,nt,?
CC(=O)Nc1ccc(S(=O)(=O)Nc2nc3ccccc3nc2Nc2cccc(O)c2)cc1,-6%,5%,nt,0%,?
Cc1ccc(NC(=O)c2ccc(OC(=O)CCN3C(=O)c4ccccc4C3=O)cc2)cc1,3.2µM*,?,14µM*,1.8µM*,-19%
NC(=O)c1ccc(SCC(=O)OCC(=O)NCc2cccs2)c([N+](=O)[O-])c1,-2%,2%,nt,10%,nt
NS(=O)(=O)c1cccc(NS(=O)(=O)c2cccc(C(F)(F)F)c2)c1,-5%,1%,nt,-10%,-1%
CCc1cc2c(=O)oc(-c3ccc(F)cc3)nc2s1,2%,1%,nt,12%,4.8µM*
O=C(Nc1cc(-c2nc3ccccc3s2)ccc1Cl)c1ccc2c(c1)OCO2,-1%,6%,8%,1%,11µM*
COc1ccc(C2=CC(=O)C[C@H](c3ccc(OC)cc3)C2)cc1,1%,7%,nt,26%,-16%
O=C(Nc1ccc(NC(=O)c2cccs2)cc1)c1ccc2c(c1)OCO2,-9%,?,nt,-9%,2%
Cc1ccccc1CN1CCC(n2nccc2NC(=O)c2ccc3c(c2)OCO3)CC1,?,?,nt,21%,19µM*
CN(CC(=O)Nc1cccc(F)c1)C(=O)COc1cccc2c1OC(C)(C)C2,-6%,-1%,nt,-2%,-1%
Cc1ccc(NC(=S)NC2CCCC2)cc1C,10%,6%,?,?,?
COCCN(CCOC)C(=O)c1cc2sc3ccccc3c2s1,-2%,7%,-18%,9%,-16%
COc1ccc(C(=O)Nc2ccccc2)cc1[N+](=O)[O-],nt,nt,-7%,nt,nt
Cc1ccc2nc(-c3cccc(S(=O)(=O)N(C)C)c3)cn2c1,?,12%,16%,3.2µM*,?
Cc1cc(NC(=O)CC2CCCC2)ccc1Br,-30%,?,nt,?,19µM*
COc1ccc(C(=O)/C=C/Nc2ccc(S(=O)(=O)Nc3onc(C)c3C)cc2)cc1,8%,15%,19%,-1%,7.6µM*
Cc1sc2ncn(CC(=O)Nc3ccc(C(C)C)cc3)c(=O)c2c1S(=O)(=O)N1CCN(c2ncccn2)CC1,nt,nt,-5%,nt,-1%
Cc1cc2nc(N3CCN(C(=O)c4ccco4)CC3)sc2cc1C,2.5µM*,19%,nt,0.79µM*,6µM*
Cc1cccc(NS(=O)(=O)c2cn(C)c(=O)n(C)c2=O)c1C,-1%,4%,nt,-2%,0%
O=C(Nc1ccc(/C=C/c2nc3ccccc3o2)cc1)c1cccc(C(F)(F)F)c1,28%,?,nt,?,?
COc1ncnc2c1cnn2-c1ccccc1,nt,nt,5%,nt,?
Cc1ccc(Nc2nc(-c3cccnc3)cs2)cc1Cl,25%,21µM*,nt,?,4.8µM*
Cc1ccc(C)c(NC(=O)NCc2ccc(Cl)cc2)c1,nt,nt,-3%[9.22 µM],nt,nt
Nc1ccc(S(=O)(=O)O)cc1,nt,nt,2%,nt,nt
CC(C)C(=O)Nc1ccc(Nc2ccccc2)cc1,0%,20%,21%,-5%,19µM*
